Each structure is given as a SMILES string. Inconclusive results are not listed. Entries that show only a call come without a potency. The source made the active and inactive calls. The call rests on the fitted dose curve; in most records, active means well fitted inhibition curve with a large enough effect; inconclusive means small, poorly fitted or top-dose-only effect; inactive means flat fitted curve, though single readings scatter.
Potency means the concentration at half of the fitted maximal effect.

A short description of the test: qHTS for differential inhibitors of proliferation of Plasmodium falciparum line Dd2 (AID 1882). Further: nearly all actives have a fitted effect of over 65% in size. The following applies: Potency: Plasmodium falciparum Dd2 proliferation inhibition; series mostly up to 28.7 µM. From the text: NIH Molecular Libraries Probe Production Network [MLPCN]
NIH National Institute of Allergy and Infectious Diseases [NIAID]
NIH Chemical Genomics Center [NCGC]
Assay Provider: Xinzhuan Su, NIAID
Plasmodium falciparum is a virulent malarial parasite that kills 1-2 million people worldwide each year. Transmitted by mosquitoes, the sporozoite form of the parasite enters the blood stream to infect hepatocytes, where they become merozoites that infect red blood cells (erythrocytes). Within erythrocytes, merozoites begin a […] cycle of growth and division, after which the parasite is released to infect new red blood cells. Gametocytes, which form within erythrocytes as well, circulate in the bloodstream and are ingested by the mosquito, thereby completing the life cycle. To profile malarial isolates for differential chemical responses and to identify inhibitors of malarial growth, an assay that measures P. falciparum growth and replication within erythrocytes was employed. This assay uses a DNA binding fluorescent dye (SYBR Green) to detect parasite DNA following cell lysis. Because mature erythrocytes lack DNA, only Plasmodium-derived DNA is detected. The P. falciparum line Dd2, derived from a malarial isolate from […], was used.
NCGC Assay Protocol Summary:
The SYBR Green viability assay was adapted from a method described previously (Plouffe et al., 2008). For screening 3 ul culture medium was dispensed into 1536 well black clear bottom plates (Aurora Biotechnologies) using a Multidrop Combi (Thermo Fisher Scientific Inc.), 23 nL compounds in DMSO were added by a pin tool (Kalypsys), and 5 ul of erythrocytes infected with P. falciparum line Dd2 (0.3% parasitemia, 2.5% hematocrit final concentration) were added. The plates were incubated at 37 C in a humidified incubator in 5% CO2 for 72 h, and 2 ul lysis buffer (20 mM Tris HCl, 10 mM EDTA, […]% saponin, 1.6% triton X, 10X SYBR Green I supplied as 10,000X […] by Invitrogen) was added to each well. The plates were mixed for 25 sec with gentle shaking and incubated overnight at room temperature in the dark. The following morning, fluorescence intensity at 485(14) nm excitation and 535(25) nm emission wavelengths was measured on an EnVision (Perkin Elmer) plate reader. Plate reads were normalized relative to the control inhibitor (0.29 uM artemisinin) and vehicle (DMSO) wells present on each plate and then corrected by an algorithm using vehicle-only control plates at the beginning and end of the compound plate stack.
Plouffe D, Brinker A, McNamara C, Henson K, Kato N, Kuhen K, Nagle A, Adrian F, Matzen JT, Anderson P, Nam TG, Gray NS, Chatterjee A, Janes J, Yan SF, Trager R, Caldwell JS, Schultz PG, Zhou Y, Winzeler EA. […] Proc Natl Acad Sci U S A. 2008, 105(26), pp 9059-64.
For orientation: Quantitative high-throughput screening tests each substance at several concentrations.
For the molecule `COc1cc(NS(C)(=O)=O)ccc1Nc1c2ccccc2nc2ccccc12`, the Potency is 2.51 µM (active).
As for `CCCn1c(=O)[nH]c(=O)c2[nH]cnc21`, the entry is “inactive”.
With `C[C@@H]1C(=O)NC2=Nc3cccc(Cl)c3CN21` the entry was “inactive”; with `CC1(C)CCC(NC(=O)[C@@H](N)CCC(=O)O)CC1`, “inactive”.
With `C[C@]12CC[C@@H]3c4ccc(O)cc4CC[C@H]3[C@@H]1CC[C@@H]2O` the entry was “inactive”; with `C[N+]1(CCCCC[N+]2(C)CCCC2)CCCC1`, “inactive”.
For `CN=C(NC#N)Nc1ccc(C2=NNC(=O)CC2C)cc1` (centres undefined), the Potency entry is “inactive”.
`N[C@@H](Cc1cnc[nH]1)C(=O)O`: the Potency entry was “inactive”.
With `CNCCC=C1c2ccccc2CCc2ccccc21` the figure was 2.82 µM (active); with `O=C1CCC(c2ccc(-n3ccnc3)cc2)=NN1`, “inactive”.
With `N[C@H](CO)C(=O)O` the entry was “inactive”.
With `COc1cc(-c2ccc(=O)[nH]n2)ccc1OC(F)F` the entry was “inactive”.
Turning to `COC(=O)[C@H]1[C@H]2C[C@H]3c4[nH]c5ccccc5c4CCN3C[C@H]2CC[C@@H]1O`, the Potency entry was “inactive”.
With `C1CCc2nnnn2CC1`, the Potency result is “inactive”.
As for `CCC(NC(C)C)C(O)c1ccc(O)c(O)c1` (centres undefined), the figure is 7.08 µM (active); as for `Nc1cc(Cl)c(NC2=NCCN2)c(Cl)c1`, “inactive”.
Regarding `CC(C)COC(=O)OCN1C(=O)CN(CCN2CC(=O)N(COC(=O)OCC(C)C)C(=O)C2)CC1=O`, the Potency result is “inactive”.
With `CC(C)NC[C@@H](O)COc1cccc2ccccc12` the figure was 7.94 µM (active).
For the molecule `O=C(O)c1cc2cc(Cc3cccnc3)ccc2o1`, the Potency result is “inactive”.

The values are drawn from PubChem BioAssay (NCATS).
